# Reference: ChEMBL document CHEMBL3988442, “University of Dundee, Small-Polar-MMV Screening Library” (2021)
# Out of some 48,000 compounds screened, about 13,000 (27%) showed an effect of 50% or more. This is one part of the list.
# System: Wolbachia pipientis
# Assay: Anti-Wolbachia Cell-Based Screen
# Type: functional
# Design: scale not given: in the data most compounds retested in dose-response had high values
# Settings: 5 µM
row,Structure (SMILES),Percent Effect [%]
1,CC(=O)Nc1nc(CN2CCOC(Cn3nc(C)cc3C)C2)cs1 (configuration not stated),94.09
2,CN(C)C(=O)CN1CCN(C(=O)c2cnn(-c3ccccc3Cl)c2)CC1,104.8
3,O=C(O)C(F)(F)F.O=C(O)C(F)(F)F.c1cncc(N2CCCC3(CCN(CCN4CCCC4)CC3)C2)c1,112
4,O=C(Nc1cn[nH]c1)NC1CCN(c2ccccc2OC(F)F)C1 (configuration not stated),-20.77
5,COCCN(C)CC1CCCN1S(=O)(=O)c1cccc(F)c1F (configuration not stated),-7.612
6,COCCCn1ccc(NC(=O)NCCc2cccnc2)n1,-2.122
7,COCC(=O)N1CCC2(CC1)CC(COC)N(c1ncccn1)C2.O=C(O)C(F)(F)F (configuration not stated),-2.409
8,COCCC1(C(=O)O)CCCN(Cc2ccccc2OCCO)C1 (configuration not stated),-7.98
9,Cc1cc2cccc(C(=O)N3CC[C@](C)(O)[C@H](C)C3)c2o1,15.88
10,c1cc(CNCc2ccnc(N3CCCC3)c2)c2c(c1)OCCCO2,-11.45
11,CCS(=O)(=O)N1C[C@H](c2nc(C)no2)C[C@H]2OCC[C@H]21,131.3
12,Cn1cccc1C(=O)OCCNC(=O)c1ccccc1,-6.195
13,COc1ccc(CNC(=O)NCC(O)(c2cccs2)C2CC2)cc1 (configuration not stated),11.16
14,CNc1cc(CNC(=O)c2ccnc(OC)c2)nc(-c2ccncc2)n1,103.5
15,COc1ccc(C(C)NC(=O)NCCCn2cncn2)cc1F (configuration not stated),3.932
16,Cc1ncnc2c1CCN(C(=O)CN(C)C)CC2.O=C(O)C(F)(F)F,-6.566
17,Cn1cc(CN2CCCC(CCCc3ccccn3)(C(N)=O)C2)cn1 (configuration not stated),84.15
18,COCCOc1ncccc1CNC(=O)N1CCCCCC1,13.83
19,CN(C)S(=O)(=O)N1CCC(Oc2cnccn2)CC1,2.095
20,CCCN(Cc1nccn1C)C(=O)c1cnn[nH]1,-16.97
21,Cc1csc(N(C)C(=O)C(c2c(F)cccc2Cl)N(C)C)n1 (configuration not stated),1.249
22,Cc1cc(C(=O)NCC2CCCO2)c(C)n1-c1cccnc1 (configuration not stated),-0.4746
23,Cc1cc(C(=O)N2CCC3(CC2)CC(c2cccnc2)C(=O)N3)no1.O=C(O)C(F)(F)F (configuration not stated),102.9
24,CCCNC(=O)c1cccc2ncccc12,14.09
25,Cn1cccc1C(=O)COc1ccc(S(N)(=O)=O)cc1,87.78
26,CCc1nc2n(n1)CC(NCc1nc3ccccc3o1)CC2 (configuration not stated),-13.4

row,Structure (SMILES),Percent Effect [%]
1,O=C(N1CCC(O)(C(F)(F)F)C1)C1(c2cccc(Cl)c2)CC1 (configuration not stated),-4.685
2,CC(C)(C)CCN1CCCC(Cn2cc(CCO)nn2)C1 (configuration not stated),-5.43
3,CCCN1CCC(Cc2nc(CN3CCN(C)CC3)no2)CC1,-14.74
4,CN(C)C(=O)N1C[C@@H]2CCCO[C@@H]2[C@H](N(C)Cc2ccco2)C1.O=C(O)C(F)(F)F,-2.152
5,O=C(c1ccc(F)c(F)c1)N1CCCCC1c1nc[nH]n1 (configuration not stated),17.06
6,O=C1NC2(CCN(CCc3ccccc3)CC2)CC1c1ccccc1 (configuration not stated),-3.919
7,COCC1CN(CC2CCOCC2)Cc2cn(CC3CCCC3)nc21 (configuration not stated),-7.587
8,COc1ccc(NC(=O)N2CCC(c3noc(C)n3)CC2)cc1C,-0.09079
9,Cc1cc(CN(CC(N)=O)CC(C)C)no1,-21.97
10,C[C@H]1CN2C[C@H](O)CC2CN1Cc1ccc2nccnc2c1.Cl (some centres not stated),75.9
11,COCCC1(C(=O)O)CCCN(Cc2cc3c(cc2Cl)OCO3)C1 (configuration not stated),4.782
12,CC(=O)N1N=C(c2ccco2)OC1C(=O)N(CC(C)C)CC(C)C (configuration not stated),91.49
13,Cc1cccc(CN(C)Cc2nc3c(cnn3C)c(=O)[nH]2)c1,-4.984
14,CCN(C)c1ccc(CNC(=O)c2cc(C(N)=O)cs2)cc1F,-17.75
15,O=C(Cc1ccon1)NC1CC2(CCC2)Oc2ccccc21 (configuration not stated),0.8032
16,CCn1nnc2c1C(COC)CN(C(=O)COc1ccccc1)C2 (configuration not stated),-1.685
17,COC(=O)NCC(=O)N1CCCC1c1nc(-c2ccccc2F)c[nH]1 (configuration not stated),0.1259
18,Cc1cccc(C(=O)N2C[C@@H]3[C@H](CC(=O)Nc4cccnc4)[C@@H]3C2)n1.O=C(O)C(F)(F)F.O=C(O)C(F)(F)F,-1.772
19,Cc1cccc(CN2C(=O)CCC23CCN(c2ccccn2)CC3)n1.O=C(O)C(F)(F)F.O=C(O)C(F)(F)F,98.24
20,Cc1cc(CN(C)C2CCCN(c3cccnn3)C2)on1 (configuration not stated),-2.461
21,Cc1ccc(C)c(OC(C)C(=O)Nc2cccnc2)c1 (configuration not stated),-35.64
22,NC(=O)C1CN(C(=O)Nc2ccccc2OCC(F)(F)F)CCO1 (configuration not stated),120.3
23,O=C(c1ccc[nH]1)N1CCC(c2nccn2Cc2ccncc2)CC1,-7.637
24,Cc1c(C(=O)N(CCN(C)C)Cc2ccccn2)oc2ccccc12,-10.28
25,CCS(=O)(=O)N1CCC(Nc2ccc(C#N)cc2F)CC1,19.57
26,Cc1ccc(CN2C[C@H](N(C)Cc3cncnc3)[C@H]3OCCC[C@H]32)o1,-12.1

row,Structure (SMILES),Percent Effect [%]
1,COCC(=O)N1CCc2c(nnn2C)C1COCCN1CCCC1.O=C(O)C(F)(F)F (configuration not stated),-0.9958
2,O=C(Cn1cccn1)NCC1(c2ccccc2)CC1,8.498
3,CCCSCC(=O)N1CCCC(c2nccn2Cc2ccncc2)C1 (configuration not stated),15.91
4,CC(NC(=O)COc1cccc[n+]1[O-])C1CC1 (configuration not stated),-6.842
5,CCCNC(=O)CNc1ccc(C(=O)N2CCCCC2C)cc1C (configuration not stated),-8.167
6,Cc1cnn(CCC(=O)N2CCCN(c3ccccc3C#N)CC2)c1,106.5
7,O=C(NCC1(O)CCOc2ccccc21)Nc1ccccc1 (configuration not stated),-14.8
8,COCC1Cn2nnc(-c3cnn(C)c3)c2CN1Cc1ccoc1.O=C(O)C(F)(F)F (configuration not stated),100.4
9,Cc1cccc(CNC2CC3(CCN(CCO)CC3)c3ccccc32)n1.O=C(O)C(F)(F)F.O=C(O)C(F)(F)F (configuration not stated),121.3
10,Cc1n[nH]c(SCC(=O)N2C[C@H]3CC[C@@H]2CN(c2ncccn2)C3)n1,-6.945
11,Cc1n[nH]c(SCC(=O)NC(c2ccccn2)C(C)C)n1 (configuration not stated),0.231
12,C[C@@H]1CN(Cc2cccnc2)C[C@]12CCN(CCN1CCCC1)C2=O.O=C(O)C(F)(F)F.O=C(O)C(F)(F)F.O=C(O)C(F)(F)F,95.13
13,O=C(NC1CCC(O)CC1)c1cnc2c(cnn2C2CCCC2)c1 (configuration not stated),-3.379
14,C/C(NC(=O)c1cccs1)=C1\C(=O)C[C@@H]2[C@H]1C2(C)C,112.6
15,CC(=O)N1CCO[C@@H]2CN(C(=O)NCc3ccccc3)CC[C@@H]2C1,88.95
16,Cc1ccc(CN2CCOC(C)(c3cnn(C)c3)C2)cc1 (configuration not stated),-10.42
17,Cn1c(C(N)=O)cc2c1CN(C(=O)C1CCCN(C3CCCC3)C1)CC2 (configuration not stated),-3.385
18,O=C1NC[C@@]2(C(=O)O)CN(Cc3cccc(C(F)(F)F)c3)C[C@@H]12,-16.76
19,O=C1CC(NS(=O)(=O)c2ccc3ccccc3c2)CN1 (configuration not stated),96.97
20,COCC1CN(Cc2ccsc2)Cc2nn(C)cc21.O=C(O)C(F)(F)F (configuration not stated),2.999
21,CCNC(=O)CN1CCN(c2cc(C)nc(-c3ccncc3)n2)CC1,108.7
22,CN(CC(=O)NC(C)(C)C)Cc1nc(-c2ccccc2)c[nH]1,-12.75
23,CCN(C)S(=O)(=O)N(Cc1cscn1)c1ccccc1,-21.13
24,O=C(Nc1cccs1)N(CCO)CCOCC(F)(F)F,5.099
25,CN(C)c1nc(N2CCCC2)nc2c1CCN(Cc1nccn1C)CC2.O=C(O)C(F)(F)F,102.1
26,Cc1n[nH]c(C2CN(C(=O)c3cc(C)sc3C)CCO2)n1 (configuration not stated),-9.628

row,Structure (SMILES),Percent Effect [%]
1,CCC1CN(C(=O)c2ccc(O)cn2)CCC(=O)N1Cc1ccccc1 (configuration not stated),-29.96
2,O=C(CCCn1ccnc1)NC1CCCN(c2ccccc2Cl)C1 (configuration not stated),86.14
3,Cn1cc(N2CC3(CCN(Cc4nccn4C)C3)CC2=O)cn1.O=C(O)C(F)(F)F (configuration not stated),-13.1
4,Cc1cc(N2CCN(C(=O)[C@@H]3C[C@@H]4C=C[C@H]3C4)CC2)nc2ccccc12,54.26
5,Cc1cc(NC(=O)CCN2CCn3c(C)nnc3C2)no1,-12.27
6,Cc1ncsc1CN1C[C@@H]2COC[C@]2(C(=O)NCc2cccnc2)C1.O=C(O)C(F)(F)F.O=C(O)C(F)(F)F,4.251
7,CC(C)(C)c1cnc(CN2CCCS2(=O)=O)o1,-7.665
8,CC(=O)Nc1ccccc1Sc1nc(Br)nn1C,114.6
9,Cc1cc(NC(=O)NCC2CCOC2)no1 (configuration not stated),-3.66
10,CCCN1CCC(NC(=O)c2csc(C)c2-c2ccccc2)CC1,2.697
11,O=C(Nc1cc(CSCCO)ccn1)c1cc2ccccc2[nH]1,-29.11
12,CNc1ccnc(NCCSc2nccn2C)n1,3.348
13,Cc1cnn(C2CCCN(C(=O)c3ccc(-n4ccnc4)cc3)C2)c1 (configuration not stated),97.92
14,Cc1cc(CNC(=O)Nc2cc(F)cc(N3CCCC3)c2)no1,-57.71
15,CN(CC(=O)N(C)C)Cc1ccc(C#N)cc1F,-6.679
16,CCCNC(=O)Cn1c(C)nn(C(C)(C)C)c1=O,-1.553
17,Cc1ccccc1CN1CCN(CC(=O)Nc2cccnc2)CC1,7.585
18,Cc1cc(C)n(CC2CCCCN2C(=O)c2cnn(C)c2)n1 (configuration not stated),-4.108
19,CCS(=O)(=O)CCN1CCCC1c1noc(C2CC2)n1 (configuration not stated),-6.058
20,O=C(NC1CC2(CCN(CCO)CC2)c2ccccc21)c1ccno1.O=C(O)C(F)(F)F (configuration not stated),-3.484
21,O=S(=O)(c1ccccc1)N1CCOCC(Cc2cccnc2)C1 (configuration not stated),91.68
22,Cc1ccccc1NC(=O)N1CC[C@@H]2CN(C)S(=O)(=O)[C@@H]2CC1,-6.47
23,CCc1noc(CNc2cc(F)ccc2OCC2CCCO2)n1 (configuration not stated),-4.375
24,COC(=O)C1CCCN1C(=O)c1ccc(Cl)cc1F (configuration not stated),16.38
